Measurements as given in PubChem BioAssay (NCI).
Values joined by “and” are separate entries in the source; they are usually repeats but may differ in a detail not shown here. Identical values can stand only once. This is part of a sample that, as a whole, favours compounds with a hit. Of some 79,000 tested, about 15% had one in any assay. More than one record can exist for a structure, and the calls need not agree. Active and inactive are the calls of the source. Cut-off read from the data, not from the text of the source: active = growth inhibition above about 70%; inactive = the rest.

What was measured:
[1] = NCI Yeast Anticancer Drug Screen. Data for the rad50 strain (AID 155);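 note: 0% = growth of vehicle-only cultures of the same strain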; conditions: S. cerevisiae rad50 strain growth inhibition; at 50.0 µM; stronger effect = higher value
Procedure, shortened: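 Readout: growth inhibition relative to vehicle-treated cultures. Compound exposure was carried out in a genetically defined yeast strain deficient in DNA damage repair.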

[2] = NCI Yeast Anticancer Drug Screen. Data for the mec2-1 strain (AID 157); conditions: S. cerevisiae mec2-1 strain, at 50.0 µM, stronger effect = higher value
Procedure, shortened: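 Strain: mec2-1 (DNA repair/cell cycle alteration). Compound exposure, then growth measured; inhibition expressed relative to vehicle.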

[3] = NCI Yeast Anticancer Drug Screen. Data for the sgs1 mgt1 strain (AID 161);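 note: 0% = growth of cultures given vehicle only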; conditions: S. cerevisiae sgs1 mgt1 strain, at 50.0 µM, stronger effect = higher value
Procedure, shortened: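 Read-out: growth inhibition vs vehicle controls. Cells: mutant yeast strain deficient in DNA damage repair.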

[4] = NCI Yeast Anticancer Drug Screen. Data for the cln2 rad14 strain (AID 165);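 note: 0% = growth equal to vehicle treated cultures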; conditions: S. cerevisiae cln2 rad14 strain, at 50.0 µM, stronger effect = higher value
Procedure, shortened: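 Compounds are applied to the cln2 rad14 yeast strain, and growth is then compared with that of vehicle-treated cultures to give inhibition.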

[5] = NCI Yeast Anticancer Drug Screen. Data for the bub3 strain (AID 167); conditions: S. cerevisiae bub3 mutant strain, at 50.0 µM, stronger effect = higher value
Procedure, shortened: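 Readout: yeast growth inhibition, expressed relative to vehicle-only wells. The test organism is a mutant strain from a panel with lesions in DNA repair or checkpoint genes.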

[6] = NCI Yeast Anticancer Drug Screen. Data for the mlh1 rad18 strain (AID 175); conditions: S. cerevisiae mlh1 rad18 strain growth inhibition; at 50.0 µM; stronger effect = higher value
Procedure, shortened: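 Read-out is yeast growth inhibition, calculated against vehicle-only controls. The compound was applied to a strain engineered with DNA damage repair alterations.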

| Structure (SMILES) | growth inhibition [1] | growth inhibition [2] | growth inhibition [3] | growth inhibition [4] | growth inhibition [5] | growth inhibition [6] |
| --- | --- | --- | --- | --- | --- | --- |
| [C-]#[O+].[C-]#[O+].[C-]#[O+].[C-]#[O+].[Cr].c1ccc([PH+](CC[PH+](c2ccccc2)c2ccccc2)CC[PH+](c2ccccc2)c2ccccc2)cc1 | 14.9% (inactive) | 3.75% (inactive) | -3.35% (inactive) | 32.2% (inactive) | 19.4% (inactive) | 6.2% (inactive) |
| O=C(NC1CCCCC1)c1c(O)[nH]c(=S)[nH]c1=O | -20.4% (inactive) | -0.3% (inactive) | 14.8% (inactive) | 12.2% (inactive) | -4.9% (inactive) | -0.55% (inactive) |
| C[N+](C)(C)Cc1cccc([N+](=O)[O-])c1 | -47.9% (inactive) | -5.5% (inactive) | -3.8% (inactive) | -40.7% (inactive) | -4% (inactive) | 13.2% (inactive) |
| NC1CCCCC1.[O]=[Ge].[O]=[Ge].[O]=[Ge][OH].[O]=[Ge][OH] | -26.9% (inactive) | -10.9% (inactive) | -10.8% (inactive) | 13.1% (inactive) | 12.9% (inactive) | 4.95% (inactive) |
| CC1(C)OC(C=O)C2CC(=O)c3c(O)cccc3C2(C)O1 (stereo not given) | 33.4% (inactive) | -1.45% (inactive) | 12.9% (inactive) | -4.15% (inactive) | 11.9% (inactive) | 0.35% (inactive) |
| COc1cccc(OC)c1CCN | -27.9% (inactive) | -5.3% (inactive) | -11.4% (inactive) | -1.1% (inactive) | -24.8% (inactive) | -36% (inactive) |
| COc1cc(CC(C)N)ccc1O (stereo not given) | 7.9% (inactive) | -9.4% (inactive) | -14.2% (inactive) | -46.4% (inactive) | 21.6% (inactive) | -18.4% (inactive) |
| CC1(C)CC(=O)CC(C)(C)C1 | -25.6% (inactive) | -12.2% (inactive) | -1.65% (inactive) | 4.35% (inactive) | -13.2% (inactive) | -11.2% (inactive) |
| Cc1c(O)c(O)c(C)c(CCN)c1O | 15.4% (inactive) | 19.8% (inactive) | 22.1% (inactive) | -26.8% (inactive) | 25.1% (inactive) | 27.9% (inactive) |
| Nc1ncnc2c1ncn2C1OC(CO)C2NP(=O)(N(CCCl)CCCl)OC21 (stereo not given) | 6.1% (inactive) and 16.9% (inactive) | -6.2% (inactive) and 1.7% (inactive) | -22.1% (inactive) and -19.3% (inactive) | -8.1% (inactive) and 5.15% (inactive) | -6.15% (inactive) and -15.6% (inactive) | -38% (inactive) and -8.55% (inactive) |
| CC1(C)CCC(C)(C)c2c1ccc(O)c2Cc1c(O)ccc2c1C(C)(C)CCC2(C)C | 3.55% (inactive) | -30.8% (inactive) | -39% (inactive) | -17.2% (inactive) | -41.2% (inactive) | -6.8% (inactive) |
| C=C(C)C1(CC)C(=O)NC(=O)N(C)C1=O (stereo not given) | 11.8% (inactive) and -4.5% (inactive) | 7.5% (inactive) and 9.4% (inactive) | -1.25% (inactive) and -7.5% (inactive) | 10.2% (inactive) and -11.2% (inactive) | 3.65% (inactive) and 1.5% (inactive) | -7.95% (inactive) and -13.1% (inactive) |
| CSC(SC)P(=O)(Oc1ccccc1)Oc1ccccc1 | -10.4% (inactive) | 2.85% (inactive) | 1.4% (inactive) | 4.45% (inactive) | 8.7% (inactive) | 10.6% (inactive) |
| O=C(O)C(=O)O.[Ru].c1cnc2c(c1)ccc1cccnc12.c1cnc2c(c1)ccc1cccnc12 | 25.1% (inactive) | -10.9% (inactive) | 2.95% (inactive) | 5.45% (inactive) | -2.2% (inactive) | 5.25% (inactive) |
| O=C(OC1CN2CCC1CC2)N(c1ccccc1)c1ccccc1 (stereo not given) | 2.35% (inactive) | 0.25% (inactive) | -4.1% (inactive) | -4.75% (inactive) | 3.5% (inactive) | 13.3% (inactive) |
| CCCCCCCC[As](=O)(O)CCCCCCCC | -2.95% (inactive) | -0.3% (inactive) | 20.9% (inactive) | -6.85% (inactive) | -0.7% (inactive) | -10.2% (inactive) |
| Cc1cc(-c2ccccc2)cc(C)[n+]1CC[n+]1c(C)cc(-c2ccccc2)cc1C | -14.9% (inactive) | -10.7% (inactive) | -5.85% (inactive) | -47.7% (inactive) | 3.4% (inactive) | -19.4% (inactive) |
| CN(C)P(=O)(N(C)C)N(C)CO | 6.35% (inactive) | 6.05% (inactive) | 25.4% (inactive) | 7.35% (inactive) | 18.2% (inactive) | 4.6% (inactive) |
| [CH3][Sn]([CH3])([CH3])[S]C(=S)N1CCOCC1 | 98.7% (active) | 90% (active) | 98.2% (active) | 94.2% (active) | 98.5% (active) | 98.5% (active) |
| CN(C)P1P(N(C)C)P(N(C)C)P1N(C)C (stereo not given) | -25.4% (inactive) | 9.75% (inactive) | 2.2% (inactive) | -58.7% (inactive) | -7.5% (inactive) | -1.2% (inactive) |

| Structure (SMILES) | growth inhibition [1] | growth inhibition [2] | growth inhibition [3] | growth inhibition [4] | growth inhibition [5] | growth inhibition [6] |
| --- | --- | --- | --- | --- | --- | --- |
| CSC(SC)=C1C(=O)NC(=O)NC1=O | -11.8% (inactive) | 1.65% (inactive) | 1.7% (inactive) | 10.2% (inactive) | -10.1% (inactive) | -16.4% (inactive) |
| CC(=O)c1ccccc1O.[Cr] | 3.05% (inactive) | -32.3% (inactive) | 19.3% (inactive) | 3.75% (inactive) | -18.3% (inactive) | 21.2% (inactive) |
| COC[C@]12CN(C=O)[C@H]3C4[C@H](OC)[C@H]1C3([C@@H](OC)C[C@H]2O)[C@@H]1C[C@@]2(O)[C@H](OC(=O)c3ccccc3)[C@@H]1[C@]4(OC(C)=O)[C@@H](O)[C@@H]2OC | 9.45% (inactive) | 14.4% (inactive) | -13.8% (inactive) | -2.2% (inactive) | 0.2% (inactive) | 25.6% (inactive) |
| COc1cc2c(cc1OC)C13CCN4CC5=CCOC(CC(=O)O)C(C5CC41)C3N2 (stereo not given) | 14.2% (inactive) and -40.6% (inactive) | 26.1% (inactive) and -27.1% (inactive) | 47.1% (inactive) and -32.6% (inactive) | 91.8% (active) and 10.6% (inactive) | -18.6% (inactive) and -38.2% (inactive) | 3.35% (inactive) and -34.1% (inactive) |
| C(#Cc1ccccc1)c1ccccc1.[C-]#[O+].[C-]#[O+].[C-]#[O+].[C-]#[O+].[C-]#[O+].[C-]#[O+].[Co].[Co] | 42.4% (inactive) | 28.1% (inactive) | 42.4% (inactive) | -3.55% (inactive) | 5.2% (inactive) | 53.2% (inactive) |
| O=[N+]([O-])c1cccc2c([N+](=O)[O-])cccc12 | 3.6% (inactive) | 5.2% (inactive) | -1.15% (inactive) | -4.85% (inactive) | -0.7% (inactive) | 0.05% (inactive) |
| Cc1ccc(NP(=S)(Nc2ccc(C)cc2C)Nc2ccc(C)cc2C)c(C)c1 | 18.3% (inactive) | -1.6% (inactive) | -3.1% (inactive) | 17.9% (inactive) | 2.7% (inactive) | 9.55% (inactive) |
| CCC[CH2][Sn]([CH2]CCN(C)C)([CH2]CCN(C)C)[CH2]CCN(C)C | 38.5% (inactive) | 8.4% (inactive) | 12.8% (inactive) | 15.2% (inactive) | -1.95% (inactive) | 28.2% (inactive) |
| CC1(C)[C@@H]2CC[C@]1(C)[C@H](OC(=O)C(Cl)(Cl)Cl)C2 | -16.6% (inactive) | -5.35% (inactive) | -9.65% (inactive) | -19.3% (inactive) | 26.8% (inactive) | 9.75% (inactive) |
| CC12CCC(O)CC1CCC1C2CCC2(C)C(C3=CC(=O)OC3)CCC12 (stereo not given) | 7.05% (inactive) | 18.4% (inactive) | 30.6% (inactive) | 12.1% (inactive) | 12.1% (inactive) | 42.5% (inactive) |
| NC(Cc1ccccc1)c1nccs1 (stereo not given) | -8.95% (inactive) | -26.6% (inactive) | -7.65% (inactive) | 11.2% (inactive) | -30.1% (inactive) | -2.6% (inactive) |
| CCCCCCN1C(C)C1C(C)C (stereo not given) | 5.7% (inactive) | 12.2% (inactive) | 2.25% (inactive) | -3.8% (inactive) | -4.15% (inactive) | 1.6% (inactive) |
| CN(Cc1ccccc1)CC(O)c1ccccc1Cl (stereo not given) | -0.75% (inactive) | -2.7% (inactive) | 21.4% (inactive) | -28.2% (inactive) | 13.3% (inactive) | 25.1% (inactive) |
| CCN1CC2(C)CCC(OC)C34C5CC6CCC(O)(C5C(=O)O6)C(C(O)C23)C14 (stereo not given) | -9.45% (inactive) | -44% (inactive) | 2% (inactive) | -0.5% (inactive) | -34.1% (inactive) | -57.7% (inactive) |
| NC(=O)Cc1ccc([As]=O)cc1 (stereo not given) | 19.6% (inactive) | 10.1% (inactive) | 9.05% (inactive) | 21% (inactive) | 6.85% (inactive) | 14.9% (inactive) |
| FC(F)(F)c1ccc(Cl)c(NC2=NCCS2)c1 | 14.2% (inactive) | 24.8% (inactive) | 19.4% (inactive) | 11.2% (inactive) | 11% (inactive) | 20.2% (inactive) |
| CN1CCN(C)C(N2CCOCC2)C(C)(C)C1 (stereo not given) | 15.4% (inactive) | -4.2% (inactive) | -8.15% (inactive) | -9.45% (inactive) | 0.85% (inactive) | 2.85% (inactive) |
| CCN(CC)P1(=O)OP(=O)(N(CC)CC)OP(=O)(N(CC)CC)O1 (stereo not given) | -0.5% (inactive) | 7% (inactive) | 11.8% (inactive) | 14.3% (inactive) | -9.7% (inactive) | -11.6% (inactive) |
| O=P(O)(Oc1ccccc1)Oc1ccccc1 | 33.7% (inactive) | 16.4% (inactive) | 14.8% (inactive) | 18.2% (inactive) | 0.55% (inactive) | 20.9% (inactive) |
| O=C(c1ccccc1)C1C(c2ccccc2)N1Cc1ccccc1 (stereo not given) | 0.35% (inactive) | 12.2% (inactive) | 10.2% (inactive) | 6.15% (inactive) | 9.65% (inactive) | -2.9% (inactive) |
